Molecules are shown by their SMILES. Unmarked numbers belong to inactive results. Records with an inconclusive call do not appear. The source made the active and inactive calls. Unless noted, calls come from the whole dose curve; as a rule, active = well fitted curve in the direction sought with a large enough effect; inconclusive = small, poorly fitted or top-dose-only effect, or another doubt; inactive = no such curve, though single readings can be large; an effect the other way counts as inactive or inconclusive.

Here are results for one molecule from PubChem BioAssay (NCATS).

Test [1] addresses Cytochrome P450 1A2 (Homo sapiens) (UniProt P05177). Description: p450-cyp1a2 (AID 410; calls by dose curve; note: potency is the fitted concentration of half-maximal effect). The procedure, abridged:
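Luminescent demethylation readout: Luciferin-ME (100uM, equal to Km) turned over by 20nM CYP1A2 for 60 min at room temperature after NADPH regeneration addition, following 10 min compound preincubation. Normalization used 57 uM furafylline as full inhibition.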

Test [2] has as its target Glucocorticoid receptor (Homo sapiens) (UniProt P04150). The experiment in a line: GR-GFP Redistribution (AID 450;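 active = compounds whose dose series gives a full or clear partial fitted curve of increased nuclear translocation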; note: potency is the fitted concentration of half-maximal effect). To be noted: U2OS GR-GFP nuclear translocation, laser cytometry, 2 h.
The target in test [3] is Mitogen-activated protein kinase 10 (Mus musculus) (UniProt Q61831). Description: JNK3 AlphaScreen Assay (AID 530; active = well fitted curve in either direction with a large enough effect, not every such curve was filed as active;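 note: kinase came from lysate of stimulated human HepG2 cells; signal reports phosphorylation of biotinylated GST-cJun 1-79 at Ser73 with 10 µM ATP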). The procedure, abridged:
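Activity was read by AlphaScreen after JNK3-containing HepG2 lysate (cytokine pre-activated) phosphorylated biotinylated GST-cJun with 10 uM ATP at room temperature. Phospho-Ser73 cJun antibody with Protein-A acceptor beads provided detection.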
A general note: In Alpha technology, singlet oxygen from a donor bead excites a nearby acceptor bead.

Test [4] addresses Cytochrome P450 2C9 (Homo sapiens) (UniProt P11712). The experiment in a line: qHTS Assay for Inhibitors and Substrates of Cytochrome P450 2C9 (AID 883). Note: potency is the fitted concentration of half-maximal effect; nearly all actives have a fitted effect of over 60% in size. The procedure, abridged: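 10nM CYP2C9 + 100uM Luciferin-H (=KM), 25mM KPO4; cpd 10 min 37C; NADPH regen, 60 min 37C; stop/detect with P450 Glo-Buffer 20 min; luminescence. Norm. to 57uM sulphaphenazole as full inhibition.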
In test [5] the target is Cytochrome P450 3A4 (Homo sapiens) (UniProt P08684). Description: qHTS Assay for Inhibitors and Substrates of Cytochrome P450 3A4 (AID 884). Note: potency is the fitted concentration of half-maximal effect; nearly all actives have a fitted effect of over 50% in size. The procedure, abridged:
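Luminescent readout of luciferin produced by CYP3A4 (20 nM) dealkylation of Luciferin-PPXE, 25 uM (its KM). NADPH-driven reaction ran 60 min at RT after 10 min compound preincubation; data scaled to 57 uM ketoconazole as 100% inhibition.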
A general note: qHTS replaces the single test concentration by a dilution series.

Test [6] shares this target. Description: qHTS Assay for Activators of Cytochrome P450 3A4 (AID 885). Note: nearly all actives have a fitted effect of over 65% in size. The method, boiled down:
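Luminescent readout of luciferin formed from 25 uM Luciferin-PPXE (KM level) by 20 nM CYP3A4 in 200 mM KPO4, with 60 min NADPH-driven reaction at room temperature after 10 min compound exposure. Ketoconazole (57 uM) defined 100% inhibition.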

Test [7] has as its target Cytochrome P450 2C19 (Homo sapiens) (UniProt P33261). The experiment in a line: qHTS Assay for Inhibitors and Substrates of Cytochrome P450 2C19 (AID 899). Note: potency is the fitted concentration of half-maximal effect; nearly all actives have a fitted effect of over 60% in size. The method, boiled down: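 Luminescent read-out of luciferin formed from Luciferin-H EGE (10uM, equal to KM). Enzyme 5nM in 50mM KPO4; compound added, 10 min at 37C, then NADPH regenerating system for 60 min at 37C. Full inhibition defined by 57uM ketoconazole.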

In test [8] the target is ATP-dependent 6-phosphofructokinase (Trypanosoma brucei brucei) (UniProt O15648). Description: qHTS Assay to Find Inhibitors of T. brucei phosphofructokinase: hit validation (AID 492961). The method, boiled down: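 Luminescence from ADP-Glo reports ADP generated as T. brucei PFK (1.25 nM) phosphorylates 0.5 mM fructose-6-phosphate using 0.1 mM ATP. Reactions ran 45 min at room temperature, pH 8.0.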
Chain of ATP-dependent 6-phosphofructokinase (Trypanosoma brucei brucei) (O15648 whole entry, looked up): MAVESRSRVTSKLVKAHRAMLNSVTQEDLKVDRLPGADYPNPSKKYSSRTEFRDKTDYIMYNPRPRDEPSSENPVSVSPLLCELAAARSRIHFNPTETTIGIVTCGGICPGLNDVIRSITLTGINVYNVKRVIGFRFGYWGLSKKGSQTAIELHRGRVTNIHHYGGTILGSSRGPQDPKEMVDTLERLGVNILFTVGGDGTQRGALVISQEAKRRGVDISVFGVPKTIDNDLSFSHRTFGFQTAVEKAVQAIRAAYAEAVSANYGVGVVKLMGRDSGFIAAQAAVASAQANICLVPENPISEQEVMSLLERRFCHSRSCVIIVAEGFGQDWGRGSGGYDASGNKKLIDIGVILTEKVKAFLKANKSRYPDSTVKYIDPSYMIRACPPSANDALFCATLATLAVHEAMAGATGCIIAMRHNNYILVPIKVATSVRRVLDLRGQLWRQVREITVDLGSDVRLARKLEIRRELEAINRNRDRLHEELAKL

Test [9] deals with Ubiquitin carboxyl-terminal hydrolase 1 (Homo sapiens) (UniProt O94782). Description: Inhibitors of USP1/UAF1: Pilot qHTS (AID 504865).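 Note: rhodamine fluorescence freed from ubiquitin-rhodamine substrate followed over time; top concentration of the series differs between compounds; nearly all actives have a fitted effect of over 35% in size.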 The procedure, abridged:
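USP1/UAF1 complex (1nM) preincubated with compound 15 min at room temperature, then Ub-Rho substrate (150nM final) added. Fluorescence read kinetically at 480/540 nm, 6 reads every 60 seconds. Buffer: 50mM HEPES pH 7.8, 0.5mM EDTA, 0.1 mg/ml BSA, 1mM TCEP, 0.01% Tween-20.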

In test [10] the target is DNA dC->dU-editing enzyme APOBEC-3G (Homo sapiens) (UniProt Q9HC16). The experiment in a line: qHTS for inhibitors of Vif-A3G interactions: Validation (AID 588379). The method, boiled down: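 Yellow fluorescence (Ex 488, Em 500-530) of Vif-coexpressing HeLa A3G-eYFP cells, scanned by Acumen cytometer, reports blocked A3G degradation. Cells plated at 700/well overnight at 37 deg C before compound addition, then a further overnight compound incubation at 37 deg C.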
Chain of DNA dC->dU-editing enzyme APOBEC-3G (Homo sapiens) (Q9HC16 whole entry, looked up): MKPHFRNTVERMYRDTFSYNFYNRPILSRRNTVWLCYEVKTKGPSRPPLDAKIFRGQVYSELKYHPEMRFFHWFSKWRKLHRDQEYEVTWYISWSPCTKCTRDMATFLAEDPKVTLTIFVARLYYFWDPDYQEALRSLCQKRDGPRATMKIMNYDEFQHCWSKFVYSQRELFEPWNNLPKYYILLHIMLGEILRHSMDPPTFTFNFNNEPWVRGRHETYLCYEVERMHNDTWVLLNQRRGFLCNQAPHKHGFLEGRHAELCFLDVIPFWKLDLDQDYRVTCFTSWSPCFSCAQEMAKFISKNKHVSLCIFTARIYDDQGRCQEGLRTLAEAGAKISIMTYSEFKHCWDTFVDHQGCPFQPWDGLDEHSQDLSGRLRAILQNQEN

Test [11] deals with Luciferin 4-monooxygenase (Photinus pyralis) (UniProt P08659). The experiment in a line: Biochemical firefly luciferase enzyme assay for NPC (AID 624030).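 Note: purified P. pyralis luciferase at 10 nM with luciferin and ATP substrate; nearly all actives have a fitted effect of over 70% in size.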 The procedure, abridged: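 Purified P. pyralis luciferase at 10 nM in 50 mM Tris Acetate (final), luminescence read within 5 minutes of enzyme addition to compounds. Activity normalised to PTC124 versus DMSO; concentration-response curves classed by r2, magnitude and activity.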
Chain of Luciferin 4-monooxygenase (Photinus pyralis) (P08659 whole entry, looked up): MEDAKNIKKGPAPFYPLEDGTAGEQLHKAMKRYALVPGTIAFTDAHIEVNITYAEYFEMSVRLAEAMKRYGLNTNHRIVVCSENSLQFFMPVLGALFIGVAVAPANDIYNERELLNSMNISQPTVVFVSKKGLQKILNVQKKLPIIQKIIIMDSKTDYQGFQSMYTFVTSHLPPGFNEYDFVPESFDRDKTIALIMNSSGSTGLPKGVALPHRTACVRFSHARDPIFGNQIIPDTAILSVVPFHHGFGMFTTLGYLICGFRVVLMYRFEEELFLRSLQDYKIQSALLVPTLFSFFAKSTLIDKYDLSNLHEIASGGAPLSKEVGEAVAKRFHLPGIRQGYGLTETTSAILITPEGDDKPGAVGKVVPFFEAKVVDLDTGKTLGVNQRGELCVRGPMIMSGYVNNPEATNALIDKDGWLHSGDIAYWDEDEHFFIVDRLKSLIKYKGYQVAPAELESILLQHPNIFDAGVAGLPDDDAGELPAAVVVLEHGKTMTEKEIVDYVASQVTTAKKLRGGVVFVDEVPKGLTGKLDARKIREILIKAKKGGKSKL

Test [12] can be described thus: S16 Schwann cell viability assay (CellTiter-Glo assay) (AID 624031). Note: nearly all actives have a fitted effect of over 70% in size. The procedure, abridged:
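CellTiter-Glo ATP luminescence counter-screen in untransfected S16 rat Schwann cells, 24h compound exposure at 37 degree Celsius after overnight seeding (500-750 cells/well); response scaled between cell-free wells and DMSO (0% activity), curves classed by r2 and magnitude.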
A general note: ATP-based viability assays read luminescence as a measure of living cells.

Test [13] in a line: S16 Schwann cell PMP22 intronic element firefly luciferase assay (AID 624032). Note: nearly all actives have a fitted effect of over 30% in size. The procedure, abridged:
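Rat S16 Schwann cells stably carrying firefly luciferase driven by a PMP22 intronic element, in 10% FBS, treated 24 h at 37 C. ONE-Glo luminescence normalized to PTC124 control and DMSO (0%); curves classed by r2, magnitude and activity.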

Test [14] in a line: P-glycoprotein substrates identified in KB-3-1 adenocarcinoma cell line, qHTS therapeutic library screen (AID 1346986). Note: nearly all actives have a fitted effect of over 60% in size. The method, boiled down:
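In 1536-well format, 500 cells/well received pinned compound titrations and were incubated 72 h, 5% CO2. Viability was read by CellTiter-Glo; cytotoxic if AC50 < 10 uM and efficacy >50%.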

Test [15] in a line: P-glycoprotein substrates identified in KB-8-5-11 adenocarcinoma cell line, qHTS therapeutic library screen (AID 1346987). Note: nearly all actives have a fitted effect of over 65% in size. The method, boiled down:
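Compounds are pinned in dose-response onto KB-8-5-11 cells (500 cells/well, colchicine-free medium) and left 72 h at 37 degree C. CellTiter-Glo luminescence then yields AC50 values.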

Test [16] can be described thus: Primary qHTS for inhibitors of SARS-S pseudo-typed particle cell entry (AID 1479145; calls by dose curve; note: nearly all actives have a fitted effect of over 45% in size).
Test [17] is described as follows: Primary qHTS for Huh7 cytotoxicity: counterscreen for inhibitors of MERS-S pseudotyped particle cell entry (AID 1479147; calls by dose curve). To be noted: outcome: dose series up to 57.1 µM unless noted.
A short description of test [18]: Primary qHTS for inhibitors of MERS-S pseudo-typed particle cell entry (AID 1479149; calls by dose curve; note: nearly all actives have a fitted effect of over 60% in size).
Test [19] in a line: Cytotoxicity counterscreen for inhibitors of SARS-CoV-2 cell entry (AID 1645845; calls by dose curve; note: nearly all actives have a fitted effect of over 50% in size). The method, boiled down:
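Counterscreen run in the same HEK293-ACE2 line as the pseudotyped-particle entry assay, without particles. Viability after 48 h at 37 C was read as ATP luminescence, scaled between cell-containing and cell-free wells.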

Test [20] can be described thus: Primary qHTS to identify inhibitors of SARS-CoV-2 cell entry (AID 1645846; calls by dose curve; note: nearly all actives have a fitted effect of over 45% in size). To be noted: activity change, negative = inhibition: at 57.1 µM (top of the series) unless noted. The method, boiled down: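 Luminescence readout (Bright-Glo luciferase) 48 h after pseudoparticle addition. HEK293-ACE2 cells, 1500/well; compound pre-incubation 1 h; Normalized to spike PP and bald PP.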

Test [21] is described as follows: Primary qHTS for inhibitors of nuclear receptor binding SET domain protein 2 (NSD2) in an isogenic RCH-ACV NSD2 p.E1099K mutant (9B) (AID 1645876). Note: nearly all actives have a fitted effect of over 70% in size.
Test [22] is described as follows: Primary qHTS for inhibitors of nuclear receptor binding SET domain protein 2 (NSD2) in an RCH-ACV wild type WT cells (2C) (AID 1645877). Note: nearly all actives have a fitted effect of over 70% in size.

Chain of Cytochrome P450 3A4 (Homo sapiens) (P08684 whole entry, looked up): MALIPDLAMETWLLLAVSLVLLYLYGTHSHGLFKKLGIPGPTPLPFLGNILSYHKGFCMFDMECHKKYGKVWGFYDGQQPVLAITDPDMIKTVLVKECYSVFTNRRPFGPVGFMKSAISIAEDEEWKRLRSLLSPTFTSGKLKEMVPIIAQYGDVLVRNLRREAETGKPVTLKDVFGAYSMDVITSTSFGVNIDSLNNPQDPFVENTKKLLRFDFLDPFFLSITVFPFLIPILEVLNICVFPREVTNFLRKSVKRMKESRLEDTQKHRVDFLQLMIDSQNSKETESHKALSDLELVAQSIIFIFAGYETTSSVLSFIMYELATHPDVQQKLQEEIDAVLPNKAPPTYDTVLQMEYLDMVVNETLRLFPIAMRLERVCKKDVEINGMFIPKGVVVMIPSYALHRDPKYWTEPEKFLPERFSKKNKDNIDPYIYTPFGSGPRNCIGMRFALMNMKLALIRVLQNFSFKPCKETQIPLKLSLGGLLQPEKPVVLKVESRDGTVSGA
Chain of Glucocorticoid receptor (Homo sapiens) (P04150 whole entry, looked up): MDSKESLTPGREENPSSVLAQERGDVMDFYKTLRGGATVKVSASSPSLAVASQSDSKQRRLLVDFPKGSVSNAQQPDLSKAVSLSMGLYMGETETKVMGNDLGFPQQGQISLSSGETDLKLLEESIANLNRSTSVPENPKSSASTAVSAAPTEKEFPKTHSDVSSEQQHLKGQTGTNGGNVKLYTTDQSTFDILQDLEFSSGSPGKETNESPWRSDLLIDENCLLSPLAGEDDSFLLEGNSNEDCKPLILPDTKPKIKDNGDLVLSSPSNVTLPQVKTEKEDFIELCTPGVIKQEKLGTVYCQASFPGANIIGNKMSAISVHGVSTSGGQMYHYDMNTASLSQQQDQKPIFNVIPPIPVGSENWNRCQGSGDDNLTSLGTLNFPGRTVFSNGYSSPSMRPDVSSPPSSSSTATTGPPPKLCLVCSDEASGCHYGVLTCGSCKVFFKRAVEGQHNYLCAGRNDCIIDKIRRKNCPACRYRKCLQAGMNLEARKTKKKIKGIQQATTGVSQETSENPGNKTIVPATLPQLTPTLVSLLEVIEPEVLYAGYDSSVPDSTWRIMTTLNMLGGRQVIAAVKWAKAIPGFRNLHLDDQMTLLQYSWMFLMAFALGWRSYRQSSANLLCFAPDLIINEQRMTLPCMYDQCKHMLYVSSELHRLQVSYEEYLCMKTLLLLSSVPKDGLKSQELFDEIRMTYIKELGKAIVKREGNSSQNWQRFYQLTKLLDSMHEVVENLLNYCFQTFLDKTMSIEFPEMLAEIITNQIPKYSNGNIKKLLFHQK
Chain of Cytochrome P450 2C9 (Homo sapiens) (P11712 whole entry, looked up): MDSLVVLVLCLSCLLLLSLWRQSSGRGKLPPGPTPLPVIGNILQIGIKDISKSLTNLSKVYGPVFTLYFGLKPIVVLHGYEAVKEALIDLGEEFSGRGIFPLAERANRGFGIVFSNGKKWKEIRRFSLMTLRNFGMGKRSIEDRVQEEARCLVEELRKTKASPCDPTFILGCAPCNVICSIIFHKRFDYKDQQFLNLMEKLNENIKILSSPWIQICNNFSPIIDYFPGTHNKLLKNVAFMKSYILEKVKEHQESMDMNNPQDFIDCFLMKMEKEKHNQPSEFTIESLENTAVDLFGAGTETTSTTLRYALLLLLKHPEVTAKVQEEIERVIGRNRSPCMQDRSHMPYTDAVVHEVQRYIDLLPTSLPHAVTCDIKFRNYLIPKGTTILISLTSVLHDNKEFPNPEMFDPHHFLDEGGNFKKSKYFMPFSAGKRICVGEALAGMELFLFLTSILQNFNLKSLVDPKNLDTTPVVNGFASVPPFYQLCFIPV
Chain of Ubiquitin carboxyl-terminal hydrolase 1 (Homo sapiens) (O94782 whole entry, looked up): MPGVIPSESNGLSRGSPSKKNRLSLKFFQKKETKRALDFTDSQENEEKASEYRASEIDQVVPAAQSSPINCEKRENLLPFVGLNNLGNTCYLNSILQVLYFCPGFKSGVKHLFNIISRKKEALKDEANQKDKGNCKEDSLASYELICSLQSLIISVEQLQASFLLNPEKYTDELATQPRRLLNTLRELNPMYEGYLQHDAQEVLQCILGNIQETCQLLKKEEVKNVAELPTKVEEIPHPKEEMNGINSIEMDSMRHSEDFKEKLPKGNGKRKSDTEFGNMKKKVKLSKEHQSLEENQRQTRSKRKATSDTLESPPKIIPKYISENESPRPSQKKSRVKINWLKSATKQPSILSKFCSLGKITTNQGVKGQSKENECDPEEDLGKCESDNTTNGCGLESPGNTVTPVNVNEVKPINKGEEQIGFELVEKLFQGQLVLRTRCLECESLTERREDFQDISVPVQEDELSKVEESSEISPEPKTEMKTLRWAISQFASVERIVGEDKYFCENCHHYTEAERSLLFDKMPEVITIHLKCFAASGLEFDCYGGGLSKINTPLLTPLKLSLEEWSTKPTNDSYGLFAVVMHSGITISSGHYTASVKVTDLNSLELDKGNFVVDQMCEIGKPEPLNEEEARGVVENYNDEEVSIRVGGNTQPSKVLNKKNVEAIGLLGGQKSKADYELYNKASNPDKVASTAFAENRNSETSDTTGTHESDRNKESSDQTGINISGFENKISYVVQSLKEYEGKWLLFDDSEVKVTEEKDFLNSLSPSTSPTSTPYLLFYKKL
Chain of Cytochrome P450 1A2 (Homo sapiens) (P05177 whole entry, looked up): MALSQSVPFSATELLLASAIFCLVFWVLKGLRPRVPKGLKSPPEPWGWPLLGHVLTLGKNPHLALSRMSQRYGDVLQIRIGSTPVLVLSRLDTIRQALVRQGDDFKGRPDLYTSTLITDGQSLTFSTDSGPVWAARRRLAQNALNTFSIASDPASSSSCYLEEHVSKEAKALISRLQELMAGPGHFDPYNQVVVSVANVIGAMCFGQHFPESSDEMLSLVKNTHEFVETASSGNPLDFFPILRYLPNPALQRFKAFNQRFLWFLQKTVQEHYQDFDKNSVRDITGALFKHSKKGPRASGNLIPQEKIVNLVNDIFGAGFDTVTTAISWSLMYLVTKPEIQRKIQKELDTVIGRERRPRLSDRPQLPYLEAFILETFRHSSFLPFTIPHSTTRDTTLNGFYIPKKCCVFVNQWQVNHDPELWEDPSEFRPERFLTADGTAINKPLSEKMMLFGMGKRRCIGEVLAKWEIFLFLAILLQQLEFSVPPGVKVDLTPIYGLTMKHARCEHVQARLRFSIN
Chain of Cytochrome P450 2C19 (Homo sapiens) (P33261 whole entry, looked up): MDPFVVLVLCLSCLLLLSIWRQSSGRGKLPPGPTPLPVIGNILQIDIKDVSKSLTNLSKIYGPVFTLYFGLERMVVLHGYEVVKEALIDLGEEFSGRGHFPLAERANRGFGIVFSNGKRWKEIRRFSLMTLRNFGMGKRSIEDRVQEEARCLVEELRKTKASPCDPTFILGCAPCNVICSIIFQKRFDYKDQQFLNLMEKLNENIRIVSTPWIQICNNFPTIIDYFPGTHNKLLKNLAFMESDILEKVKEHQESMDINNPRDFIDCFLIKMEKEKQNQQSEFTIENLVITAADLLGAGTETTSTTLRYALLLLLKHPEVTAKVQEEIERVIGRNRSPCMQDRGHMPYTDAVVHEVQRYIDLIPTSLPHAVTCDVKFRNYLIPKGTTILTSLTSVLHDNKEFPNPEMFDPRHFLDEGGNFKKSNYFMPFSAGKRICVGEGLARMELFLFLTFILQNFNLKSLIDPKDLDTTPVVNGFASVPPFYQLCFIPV

`Cc1cccc([C@H](C)c2cnc[nH]2)c1C`: the Potency in [1] was 0.158 µM (active); in test [2], more than 46 µM; in test [4], 0.199 µM (active); in test [5] it was 0.158 µM (active); in test [7], 5.01 µM (active). Also, the result in [3] and in [17] was inactive. In addition, the Potency entry in test [6], in test [8], in [9], in test [10], in test [11] and in [12] was “inactive” in each case. The Potency result in [13], in test [14], in test [15], in [16], in test [18] and in [19] was “inactive” in each case. The Potency entry in test [20], in [21] and in test [22] was “inactive” in each case.
